This is one part of the list. The source made the active and inactive calls.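 How the source made its calls: active means inhibition score at or above a set limit, where the score is 100 minus the three-replicate mean percent of control signal; inactive means the rest.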
molecular target: Guanine nucleotide-binding protein G(i) subunit alpha-3 (Homo sapiens) (UniProt P08754); assay: GIV-Galphai3 complex disruption, bead proximity readout – biochemical, AlphaScreen, His-GIV, GST-Galphai3, orthogonal assay for GIV-Galpha-i inhibitor project, confirmation (AID 1259351); settings: purified proteins, 90 min, at 100 µM, stronger effect = lower value

AlphaScreen counts, active:
Cc1ccc(N2C(=O)/C(=C/c3ccc(OCC(=O)O)c(Br)c3)C(=O)NC2=S)cc1 6910
N#CSc1cc(SC#N)c(N)nc1N 24300
CCOC(=O)C1=C(C)N(c2ccc(OC)cc2)C(=O)/C1=C\c1ccco1 21400
N#CC(C#N)=C(C#N)/C=C/n1c2ccccc2c2ccccc21 4560
CCOc1cc(/C=C2/C(=O)N(c3nn[nH]n3)N=C2C)cc(Cl)c1OCC 1950
CC1=NOC(=O)C1C(c1cccc(Br)c1)c1c(C)[nH]n(-c2ccccc2)c1=O (stereo unspecified) 2770

AlphaScreen counts, inactive:
CCOC(=O)c1nc2cc(C)c(C)cc2nc1NC1CCCCC1 38900
O=C(O)c1cc(NS(=O)(=O)c2ccc3c(c2)CCCC3)cnc1N1CCOCC1 28400
COc1ccc(N=Nc2c(-c3ccc(OC)cc3)[nH]oc2=O)cc1 54000
O=C(NN=c1c(=O)c2ccccc2c1=O)c1ccncc1 28200
CCC(=O)N1CCc2cc(N3CC(C(=O)N4CCN(C(C)C)CC4)CC3=O)ccc21 (stereo unspecified) 27700
COc1ccccc1CNc1ncc2nc(-c3ccccc3)oc2n1 40200
Cc1ccc(NC(=O)c2nc[nH]c2C(=O)N2CCCCC2)c(C(=O)c2ccccc2)c1 27800
COc1ccccc1N1C(=O)/C(=C/c2ccc(Cl)cc2)C=C1c1ccccc1 45900
COC(=O)Cn1nc2c(-c3nc(-c4ccc(Cl)cc4)no3)cccn2c1=O 27400
COc1ccc(Nc2cc(C(=O)NCCCN(C)c3ccccc3)c3ccccc3n2)c(OC)c1 33800
